High-throughput results (PubChem)
HT1080-NT tox: kills 2HG-producing HT-1080-NT fibrosarcoma cells; Potency, µM (highest dose often 46.1 µM), without a hit: top-dose activity, negative = less viability, hits mostly cytotoxic; hit rate 1.6% among 360,000; HT-1080-NT fibrosarcoma viability, CellTiter-Glo ATP luminescence, 48 h; AID 686970;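 note: NT is the 2HG producing partner of a matched IDH1 knockdown line; potency is the fitted concentration of half-maximal effect; 0% = DMSO-treated cells and -100% = media-only wells without cells; nearly all actives have a fitted effect of over 55% in size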
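750 cells/well, RPMI + 5% FBS; 2 h settle, compound pin-transfer, 48 h at 37 degrees C. CellTiter-Glo 10 min RT, luminescence. Normalized to DMSO and media-only wells.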
HT1080 IDH1KD tx: kills HT-1080 cells with IDH1 knockdown. Potency, µM (series often up to 46.1 µM), without a hit: at the top dose activity, negative = toxicity, most hits filed as cytotoxic. hit rate 2% among 360,000. HT-1080 IDH1 knockdown viability, ATP luminescence, 48 h;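 note: potency is the fitted concentration of half-maximal effect; 0% = DMSO wells and -100% = cell-free medium wells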
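Using the IDH1-knockdown HT-1080 line run in the same batch and compound series as the NT line, viability after 48 h at 37 °C was determined by CellTiter-Glo luminescence and expressed as % activity.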
TDP1 cell CPT: DT40-hTDP1 cell growth loss with CPT. chicken DT40 Tdp1-/-;hTDP1 cells + 20 nM CPT, ATP luminescence, 48 h. Potency, µM (highest dose often 46.2 µM), for inactives: top-dose activity change, negative = growth inhibition, most hits filed as inhibitors. hit rate 12% among 420,000. AID 686979; note: potency is the fitted concentration of half-maximal effect; nearly all actives have a fitted effect of over 55% in size
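Chicken DT40 Tdp1-/- cells stably complemented with human TDP1 were seeded at 400 cells/well in medium containing 20 nM camptothecin, exposed to pin-transferred compounds, and grown at 37 °C for at least 48 hr. Viability was read as ATP luminescence.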
TDP1 cell noCPT: qHTS for Inhibitors of human tyrosyl-DNA phosphodiesterase 1 (TDP1): qHTS in cells in absence of CPT; DT40 Tdp1-/- hTDP1 cells, no CPT, ATP luminescence, 48 h; hit rate 15% among 420,000; Potency, µM (series often up to 46.2 µM), inactives show top-dose activity change, negative = growth inhibition, most hits filed as inhibitors; AID 686978, 2013; note: potency is the fitted concentration of half-maximal effect; nearly all actives have a fitted effect of over 55% in size
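Camptothecin absent (DMSO only). Human TDP1-complemented DT40 knockout cells, 400 cells/well, 37 °C for minimum 48 hr; ATP measured via CellTiter-Glo, 30 min dark incubation, luminescence.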
IL-1B inflam inh: inhibitors of inflammasome signaling (IL-1 beta secretion) | activity change, % at 57.5 µM | THP-1 LPS/ATP IL-1B secretion, AlphaLISA, 16 h; active compounds read low | AID 743279 | hit rate 4.7% among 360,000; in the data active = activity change below about -50%; inconclusive = mostly about -30% to -49%
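THP-1 cells pretreated 1 hr with compounds (up to 57.5 uM final), then stimulated with LPS (250 ng/mL final) plus ATP (1.25 mM final); secreted IL-1B measured by AlphaLISA after 16 hr, decreased signal indicating inhibition.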
ELG1 repair inh: blocks ELG1-dependent DNA repair in HEK293T cells | HEK293T ELG1-luciferase reporter, luminescence, 16 h; DNA damage induced by 5-fluorouridine | Potency, µM (titrated, usually from 46.1 µM), for inactives: at the top dose activity change, negative = inhibition, most hits filed as inhibitors | hit rate 2.3% among 330,000 | AID 504467; note: potency is the fitted concentration of half-maximal effect; nearly all actives have a fitted effect of over 55% in size
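Luminescence from the luciferase reporter, measured 30 min after ONE-Glo reagent at room temperature, was the read-out. Beforehand, 2,000 cells per well were exposed for 16 hr at 37 °C to 5-fluorouridine together with compound or vehicle.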
* = called active by the depositor; u = inconclusive; x = not tested or not shown; ! = not active in a repeat; [ ] = remark or other dose. Sampled rows, rich in hits. Any-hit rate of the full collection: about 19%. Unless noted, calls come from the whole dose curve; as a rule, active = well fitted curve in the direction sought with a large enough effect; inconclusive = small, poorly fitted or top-dose-only effect, or another doubt; inactive = no such curve, though single readings can be large; an effect the other way counts as inactive or inconclusive. Unless noted, % is set by controls: 0 for no effect and ±100 for the full control effect.

SMILES	HT1080-NT tox	HT1080 IDH1KD tx	TDP1 cell CPT	TDP1 cell noCPT	IL-1B inflam inh	ELG1 repair inh
CCN(c1ccccc1)S(=O)(=O)c1ccc(C(=O)Nc2ncccc2C)cc1	-2%	-2%	1%	-10%	10	14%
COc1ccc(C2=NN(C(=O)c3ccco3)C(c3ccco3)C2)cc1OC (centres undefined)	-17%	-15%	29µM*	18µM*	-20	-3%
Cc1ccc2oc(-c3cccc(NC(=O)Cc4ccc(Cl)cc4)c3)nc2c1	x	x	-2%	-6%	x	x
Cc1onc(-c2ccccc2)c1-c1csc(N/N=C/c2ccccc2)n1	-17%	-9%	u	12µM*	6	u
Cc1ccccc1C(=O)Nc1ccc(C(=O)N/N=C/c2ccc(O)cc2)cc1	8.2µM*	u	u	u	-99*	-7%
CCc1ccc(S(=O)(=O)Nc2ccc(O)c3c(=O)cc(-c4ccccc4Cl)oc23)cc1	1%	-11%	u	-26%	19	-4%
Cc1ccccc1NC(=O)Cn1nc(-c2ccccc2)nc(Cc2ccccc2)c1=O	x	x	10%	-26%	x	x
CNc1ccc(/C=C(\C#N)c2ccccn2)cc1[N+](=O)[O-]	-7%	12%	-1%	-17%	-12	u
CCOC(=O)C1CCCN(CC(=O)Nc2c(C(=O)OC)[nH]c3ccc(Cl)cc23)C1 (centres undefined)	-3%	-5%	u	u	16	21µM*
CCc1nc2c(OCCC3CCCCC3)cccn2c1N(C)C(=O)c1ccncc1	-1%	7%	16µM*	15µM*	20	x
COc1ccc(C(=O)N2CCc3[nH]nc(-c4ccccc4)c3C2)cc1	-13%	-14%	-71%	u	-18	0%
O=C(/C=C/c1cccs1)Nc1nccs1	u	-22%	-20%	-32%	42	u
O=S(=O)(NC1c2cccc3cccc(c23)C1N1CCNCC1)c1ccc(Cl)cc1 (centres undefined)	18µM*	21µM*	13µM*	12µM*	-60*	2%
Cc1ccc(C(=O)N2CCNC(=O)C2CC(=O)Nc2ccccc2)cc1 (centres undefined)	24%	17%	-6%	15%	-11	11%
CSc1nn(Cc2ccc(Cl)cc2)c(N(C(C)=O)C(C)=O)c1S(=O)(=O)c1ccccc1	x	x	16µM*	u	x	x
COc1ccc(-c2nc(CN3CCC(C(=O)NCCc4ccccc4)CC3)c(C)o2)cc1OC	x	x	-29%	u	x	x
Brc1ccc(-c2nc3c4ccccc4ccn3c2Cc2ccccc2)cc1	-2%	-1%	16µM*	8.2µM*	53	x
COc1cccc(CSc2nc3n(n2)C(c2cccs2)C(C(=O)Nc2ccccc2C)=C(C)N3)c1 (centres undefined)	x	x	21µM*	13µM*	x	x
CCN1CCN(Cc2ccc(NC(=O)c3cc(NC(=O)c4cc(C)on4)cc(OC)c3)cc2C(F)(F)F)CC1	u	u	15µM*	16µM*	-83*!	-36%
COc1cc(S(=O)(=O)N2CCn3cccc3C2C)ccc1NC(C)=O (centres undefined)	7%	-14%	-1%	12%	-5	29%
COc1cc(SC)ccc1C(=O)N1CCN(Cc2ccc3c(c2)OCO3)CC1	-3%	u	-10%	u	-5	u
